Assay outcomes as filed in PubChem.
An excerpt weighted towards active compounds, which were near 1.8% of everything screened.
APOBEC3A inh = inhibitors of human APOBEC3A DNA deaminase. recombinant A3A, FAM/TAMRA ssDNA deamination fluorescence. AID 493011. hit rate 0.41% among 330,000. inhibition, % at 20 µM;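 active means at least 40% inhibition at 20 µM here, with at most 30% in a related deaminase screen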;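 further: plate controls were A3A with DMSO for no effect and wells lacking A3A enzyme for full effect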
VLA-4 inh = inhibition in a human VLA-4 binding assay. P13612. VLA-4 expressing cells, ligand binding flow cytometry. inhibition, % (about 7 µM as worked out from the volumes in the protocol). hit rate 0.2% among 330,000. AID 2557; in the data active means inhibition above about 50%
beta cell repl = induces beta-cell replication in MIN6 cells; MIN6 cells proliferation, ATPlite luminescence, 48 h; cells starved in 0.2% serum; 100% = growth in 10% serum; proliferation, % at 10 µM; hit rate 0.29% among 330,000; AID 2380;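 active means compounds whose signal lies at least 3.5 SD above the mean of all wells on their plate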;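 further: 0% = DMSO-treated cells in low-serum medium and 100% = 10% serum control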
CendR NRP1 mod = alters CendR peptide binding to human NRP-1 | hit rate 0.85% among 360,000 | AID 602438 | inhibition, % at 25 µM | FAM-RPARPAR peptide binding to NRP-1, fluorescence polarization;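 active means inhibition or corrected inhibition above about 18%, plus a signal ratio from 0.5 to 1.5, limit read from the data, passing the limit was not always enough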
Target sequence (O14786 whole entry, looked up): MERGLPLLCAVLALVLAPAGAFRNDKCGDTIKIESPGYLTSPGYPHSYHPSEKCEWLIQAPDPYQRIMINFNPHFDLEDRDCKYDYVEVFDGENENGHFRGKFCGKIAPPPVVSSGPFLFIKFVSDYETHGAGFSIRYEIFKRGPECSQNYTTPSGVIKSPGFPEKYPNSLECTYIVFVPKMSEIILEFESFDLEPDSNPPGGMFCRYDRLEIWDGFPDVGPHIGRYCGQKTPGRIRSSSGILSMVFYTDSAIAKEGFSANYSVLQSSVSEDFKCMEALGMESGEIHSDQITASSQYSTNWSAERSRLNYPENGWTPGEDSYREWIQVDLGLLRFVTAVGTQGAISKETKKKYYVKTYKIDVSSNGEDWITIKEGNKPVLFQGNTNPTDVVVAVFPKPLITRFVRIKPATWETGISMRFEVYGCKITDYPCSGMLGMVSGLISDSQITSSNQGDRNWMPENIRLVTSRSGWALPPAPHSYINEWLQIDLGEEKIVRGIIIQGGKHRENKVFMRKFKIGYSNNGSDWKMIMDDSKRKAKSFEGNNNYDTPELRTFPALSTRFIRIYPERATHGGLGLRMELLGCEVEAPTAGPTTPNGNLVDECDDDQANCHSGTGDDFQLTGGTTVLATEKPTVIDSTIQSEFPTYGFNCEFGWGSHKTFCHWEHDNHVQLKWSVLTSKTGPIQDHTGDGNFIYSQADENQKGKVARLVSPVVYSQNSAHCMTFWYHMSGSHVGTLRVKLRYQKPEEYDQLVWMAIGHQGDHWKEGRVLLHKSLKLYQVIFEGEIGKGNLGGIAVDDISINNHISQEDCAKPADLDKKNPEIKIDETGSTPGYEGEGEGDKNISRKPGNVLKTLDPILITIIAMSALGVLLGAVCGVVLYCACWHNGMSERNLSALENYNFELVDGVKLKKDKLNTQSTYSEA
APOBEC3G inh = blocks human APOBEC3G single-stranded DNA deamination | recombinant A3G, ssDNA deamination FAM/TAMRA fluorescence | inhibition, % at 20 µM | hit rate 0.28% among 330,000;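 active means inhibition of at least 40% at 20 µM, with no more than 30% in the related APOBEC3A deaminase screen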;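 further: plate controls were DMSO wells with A3G for no effect and wells lacking A3G enzyme for full effect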
* = called active by the depositor; i = inactive; / = not tested or not shown.

SMILES | APOBEC3A inh | VLA-4 inh | beta cell repl | CendR NRP1 mod | APOBEC3G inh
O=C1c2ccccc2C(=O)c2[nH]c(=O)[nH]c21 | 12 | -3 | -5 | 28* | 24
C#CCOCCOCCOCCNc1nc(N2CCN(C(=O)CCCCCCCCCCNC(=O)[C@H](CCCCN)n3cc(C[C@@H](C)CC)nn3)CC2)nc(N2CCN(C(=O)CCCCCCCCCCNC(=O)[C@H](CCCN=C(N)N)n3cc(C[C@@H](C)CC)nn3)CC2)n1 | -7 | 14 | -8 | 40* | -11
CC(OC(=O)CNC(=O)c1ccc(Cl)c(Cl)c1)C(=O)N1CCOCC1 (centres undefined) | -2 | -3 | 0 | -1 | -12
COc1ccc(C=CC(O)CCN2CCC3CCC(C3)C2)cc1 (centres undefined) | / | / | / | 24* | /
COC(=O)C1=C(C)N(Cc2ccccc2)C(=NCc2ccccc2)N[C@H]1c1ccccc1 | 32 | 27 | -6 | 11 | 4
CC(=O)Nc1ccc(C(=O)N2CCCCC2c2cc(C(=O)NC(C)C)no2)cc1 (centres undefined) | / | / | / | 44* | /
C=CCN(CC=C)C(=S)Nc1ccc2nsnc2c1 | 0 | -4 | -1 | 30* | -4
COc1ccc(OC)c(N/C(N)=N/c2nc(C)cc(C)n2)c1 | -1 | 2 | -2 | 8 | -5
COc1cccc(NC(=O)CSc2nc3c([nH]c4ccccc43)c(=O)n2C)c1 | -1 | 60* | -5 | 8 | -3
Cc1nc2ccc(CN(C)c3ccc(C(=O)N[C@@H](CCC(=O)O)C(=O)O)s3)cc2c(=O)[nH]1 | / | 52* | / | / | /
COCCN1C[C@@H](CO)O[C@@H](n2cnc3c(N(C)C(C)C)ncnc32)C1 | / | / | / | 24* | /
CSC1=NSC2=NC(=O)/C(=C/c3coc4ccccc4c3=O)C(=N)N12 | / | -147 | / | 132 | /
CCOC(=O)c1c(C)oc2c1c(C=NCCC(=O)O)c(O)c1ccccc12 | -1 | -4 | -1 | 26* | 0
COc1cccc2c1cc1c(=O)n(CC(=O)NCCCN3CCN(C)CC3)nc(C)n12 | 5 | -3 | -1 | -10 | -7
O=[N+]([O-])c1ccc(Cc2ccncc2)cc1 | -3 | -6 | 0 | 26* | -7
CCOC(=O)C1=C(O)C(=O)N(c2ccc(S(N)(=O)=O)cc2)C1c1cccc([N+](=O)[O-])c1 (centres undefined) | -2 | -4 | -3 | 15 | -3
COc1ccc(/C=N/n2c(-c3ccccc3)n[nH]c2=S)cc1 | -4 | 18 | -2 | 10 | 27
CCN(CC)S(=O)(=O)c1ccc(/C=C/C(=O)OCC(=O)Nc2cccnc2Cl)cc1 | 2 | -8 | 5 | 9 | -3
Cc1ccc(Nc2ccc(N)cc2S(=O)(=O)O)cc1 | 6 | -1 | 1 | -6 | -4
COc1ccc(-c2cc(C(F)(F)F)nc(SCCC(=O)Nc3cc(C)on3)n2)cc1 | 0 | -5 | 1 | 9 | -4
COc1ccccc1NC(=O)c1cc2c(cc1Cl)N1CCCCCC1=NS2(=O)=O | -3 | -3 | 2 | -8 | -2
Cc1ccc(S(=O)(=O)N2CCCCC2)cc1NC(=O)CCCOc1ccccc1 | 14 | / | -5 | 15 | -1
COC(=O)c1ccc(NC(=O)Nc2ccc(F)cc2)cc1 | -6 | 7 | -5 | 26* | -11
CCC(=O)N1N=C(c2cccs2)CC1c1ccco1 (centres undefined) | -4 | -2 | -4 | 40* | -5
Cc1ccc(S(=O)(=O)c2ncccc2N)cc1 | -5 | i | -2 | 56* | -9
SMILES | APOBEC3A inh | VLA-4 inh | beta cell repl | CendR NRP1 mod | APOBEC3G inh
CN(C)CCCn1cnc2c1c(=O)[nH]c(=O)n2Cc1ccccc1 | -1 | 4 | -2 | 7 | -5
N#CCCN1CCNCC1 | 4 | -5 | 0 | 34* | 4
Cn1c(N)c(C(=O)COC(=O)/C=C/c2cccc(Cl)c2)c(=O)n(C)c1=O | -1 | 1 | -2 | 7 | -5
Nn1c(SCC(=O)NCCC2=CCCCC2)nnc1C(F)(F)F | -1 | -7 | -1 | 28* | -3
COCc1cccc(-c2csc(C(C)(O)c3ccccc3)n2)c1 (centres undefined) | / | / | / | 41* | /
Cn1c(SCC(=O)NCC2CCCO2)ncc(C(=O)Nc2ccc(Cl)cc2)c1=O (centres undefined) | 3 | 46 | -7 | 4 | -7
CCOc1ccccc1NC(=O)CSc1ccc(-c2sc(C)nc2C)nn1 | 1 | -8 | -1 | -6 | -1
Cc1cc(N(C(=O)c2ccco2)C(C(=O)NC2CCCCC2)c2ccccc2)ccc1-n1cnnn1 (centres undefined) | 4 | -2 | -2 | -3 | 7
O=C(CSc1nc2c(c(C(F)(F)F)n1)CCc1ccccc1-2)NCc1ccco1 | -2 | -5 | -4 | 3 | -7
COc1ccc(OC)c(C2CC(=O)N3CN(c4cccc(Cl)c4)CSC3=C2C#N)c1 (centres undefined) | 0 | -1 | -2 | -9 | 39
Fc1ccc(C2=CC(c3ccco3)n3ncnc3N2)cc1 (centres undefined) | 2 | -3 | -1 | 38* | -6
N#CC1(Nc2ccc(S(N)(=O)=O)cc2)CCCC1 | / | / | / | -12 | /
CCN(CC)CCOC(=O)C1(c2ccccc2)CCCC1 | -3 | -1 | -2 | 4 | -6
O=C(/C=C/c1ccc(-c2ccccc2[N+](=O)[O-])o1)c1ccco1 | 4 | 2 | -6 | 28* | -4
COc1ccc(/C=C(\NC(=O)c2ccc(Cl)cc2)C(=O)NCC2CCCO2)cc1OC (centres undefined) | -2 | 0 | -1 | 12 | -6
O=C1NC(c2ccccc2)CCO1 (centres undefined) | -6 | -5 | -2 | -7 | -7
COc1ccc(CN2CCC(n3nccc3NC(=O)C3CC3)CC2)cc1O | -5 | -3 | 4 | 23* | -7
CN(Cc1ccc(Cl)cc1)C(C(=O)NC1CCCCC1)c1cc2ccccc2o1 (centres undefined) | / | / | / | -3 | /
O=C(Cc1ccccc1[N+](=O)[O-])OCC(=O)c1ccccc1Br | 2 | 2 | -2 | -12 | -7
O=C(COC(=O)CCNS(=O)(=O)c1ccc(Cl)cc1)NCc1ccccc1 | / | / | / | -10 | /
CC1CC(C)CN(C(=O)CCNC(=O)Cn2ccc3ccccc3c2=O)C1 (centres undefined) | -3 | -6 | 1 | 7 | -7
O=C(Nc1ccccc1)Nc1nnc(-c2ccccc2)o1 | 2 | -4 | 0 | 40* | -1
CN(CC(=O)NC(=O)NC1CCCCC1)CC(=O)Nc1ccccc1C(F)(F)F | / | / | / | 5 | /
O=C(Nc1ccnn1C1CCN(C(=O)c2c(F)cccc2F)CC1)C1CC1 | 1 | 8 | 0 | 25* | -2
CCc1ccc(S(=O)(=O)/N=C2\C=C(Nc3cccc(C(=O)O)c3)C(=O)c3ccccc32)cc1 | 1 | 5 | -3 | 41* | 0
O=S(=O)(c1ccc(Cl)nc1)N1CCCC1 | -3 | 33 | -4 | 6 | -3
